Source: PubChem BioAssay (several laboratories)
GDH-TPI counter = GDH-TPI coupling enzyme inhibitors, primary screen, artefact control for M. tuberculosis FBA inhibitor project, biochemical, absorbance, full deck. GDH-TPI coupled enzyme counterscreen, NADH absorbance. inhibition, % at 4.8 µM. actives 1.2% (n = 360,000). AID 588335, 2011; in the data active = inhibition above about 30%;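 note: 0% = DMSO wells and 100% = wells lacking the enzyme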
Mtb FBA inh = Mtb FBA enzyme inhibitors, primary screen, biochemical, fluorescence, strain H37Rv; Fructose-bisphosphate aldolase (Mycobacterium tuberculosis (strain ATCC 25618 / H37Rv)), …; purified M. tuberculosis FBA, fluorescence read-out; inhibition, % at 1 µM; actives 2.3% (n = 360,000); AID 588726, 2011; in the data active = inhibition above about 27%;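 note: 0% = vehicle and 100% = reference inhibitor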
Mtb UGM inh = M. tuberculosis UGM enzyme inhibitors, primary screen, biochemical, fluorescence polarization, single point. inhibition, % at 10 µM. actives 0.06% (n = 320,000). UDP-galactopyranose mutase (Mycobacterium tuberculosis (strain ATCC 25618 / H37Rv)), …. purified UGM, fluorescence polarization probe displacement; in the data active = inhibition above about 10%, passing the limit was not always enough; inconclusive = no clear call, values can overlap the other calls
Target sequence (P9WIQ1 whole entry, looked up): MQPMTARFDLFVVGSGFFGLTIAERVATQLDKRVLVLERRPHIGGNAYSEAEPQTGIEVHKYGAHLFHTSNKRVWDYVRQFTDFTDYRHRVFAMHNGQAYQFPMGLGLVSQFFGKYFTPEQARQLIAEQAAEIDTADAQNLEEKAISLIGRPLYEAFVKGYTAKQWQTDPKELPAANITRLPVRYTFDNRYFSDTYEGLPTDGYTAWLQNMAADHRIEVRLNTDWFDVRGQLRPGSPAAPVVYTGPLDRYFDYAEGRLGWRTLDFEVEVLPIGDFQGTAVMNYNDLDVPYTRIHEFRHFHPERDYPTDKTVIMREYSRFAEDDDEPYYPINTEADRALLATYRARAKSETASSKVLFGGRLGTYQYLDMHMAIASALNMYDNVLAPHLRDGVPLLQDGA
RecA splice inh = Mtb RecA intein splicing inhibitors, primary screen, biochemical, fluorescence, HTS; Protein RecA (Mycobacterium tuberculosis (strain ATCC 25618 / H37Rv)), P9WHJ3; cell-free RecA intein splicing; inhibition, % (test concentration not listed); actives 0.75% (n = 290,000); AID 2221, 2009; in the data active = inhibition above about 30%; inconclusive = no clear call, values can overlap the other calls;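 note: 0% = vehicle wells and 100% = reference inhibitor control wells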
Mtb bLac sens = beta-lactam sensitization of Mtb H37Rv, H37Rv. actives 0.27% (n = 330,000). AID 434955, 2010. M. tuberculosis H37Rv growth with meropenem, percent inhibition. inhibition, % at 25 µM; call rule not given here;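 note: growth measured after seven days incubation then overnight dye step; 0% = bacteria only wells and 100% = bacteria with antibiotic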
Rv3671c inh = Rv3671c serine protease inhibitors, primary screen, biochemical, fluorescence polarization, M. tuberculosis H37Rv | AID 2606, 2010 | P9WHR9 | actives 0.048% (n = 320,000) | inhibition, % at 5.96 µM; in the data active = inhibition above about 38%;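 note: extracellular domain of Rv3671c used as enzyme; 0% = enzyme with DMSO and 100% = no enzyme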
Active calls of the source: *; ? = inconclusive; nt = no result shown; + = active, no number. Most compounds without a hit are left out; they make up all but 4% or so of the library.

SMILES	GDH-TPI counter	Mtb FBA inh	Mtb UGM inh	RecA splice inh	Mtb bLac sens	Rv3671c inh
Cc1ccc(S(=O)(=O)Oc2ccc(C)cc2/C=N/N=C2\NC(=O)C(C)S2)cc1 (stereo not given)	38*	-1	3	-3	-6	-1
Cc1cccc(COCC(Cc2ccccc2)N2CCN(C(=O)c3ccc(Cl)c(Cl)c3)CCC2=O)c1 (stereo not given)	-2	-1	1	12	-2	-1
COc1ccc(-c2cn3cccnc3n2)cc1NC(=O)C1CCCC1	23	16	2	3	nt	-5
CCOP(=O)(OCC)c1nc(-c2ccc(Br)cc2)oc1N1CCCCC1	4	7	-1	4	7	6
CC1(C2CC2)NC(=O)N(CC(=O)Nc2ccc(Cl)c([N+](=O)[O-])c2)C1=O (stereo not given)	4	-3	3	nt	-4	5
COc1cccc(/C=C/C(=O)c2ccc(NS(=O)(=O)c3ccc(C)cc3)cc2)c1	23	-6	2	34*	9	-160
COc1ccc(C2=CC(c3ccco3)n3ncnc3N2)cc1 (stereo not given)	15	71*	nt	nt	nt	nt
NC(=O)c1nn(-c2ccccc2)nc1NC(=O)CN1CCCC1	0	25	2	-3	-4	-7
O=C1CN(C(=O)CN2CCN(S(=O)(=O)c3ccccc3)CC2)c2ccccc2N1	2	-3	nt	nt	nt	nt
NC1=NC(=O)C(=Cc2ccccc2)S1	31*	3	nt	nt	nt	nt
Clc1ccc2c(c1)-c1ccccc1C1=NCCN12	20	51*	nt	nt	nt	nt
CCCS(=O)(=O)c1nc(S(=O)(=O)c2ccc(C)cc2)c(NCCCN2CCCC2=O)s1	8	0	2	0	1	3
CCc1nc2ccc(C(=O)NCCCN3CCCC3=O)cn2c1N(CC)C(=O)NCCc1ccccc1	-5	4	nt	nt	nt	nt
CC1CC(C)CN(S(=O)(=O)c2ccc(C(=O)NNC(=O)c3ccccc3F)cc2)C1 (stereo not given)	5	0	-1	nt	0	0
CCCc1cc(=O)oc2c(CN3CCCC3)c(O)c(Cl)cc12	22	+	3	-136	-6	-4
Cc1ccccc1-c1ccc(C=Nc2c(C)n(C)n(-c3ccccc3)c2=O)o1	33*	-11	-1	0	-5	4
CC(C(=O)Nc1cccc(S(=O)(=O)N2CCOCC2)c1)N1CCN(C)CC1 (stereo not given)	-1	1	0	-1	-1	1
COc1ccc(-c2cnnc(N/N=C/c3ccc(OC)c(OC)c3)n2)cc1	54*	-2	-1	-9	6	6
O=C(c1cccc(-c2cncc3nccn23)c1)N1CCOCC1	8	+	nt	nt	nt	nt
O=C(OCC(=O)N1CCOCC1)c1cc(S(=O)(=O)N2CCOCC2)c(Cl)cc1Cl	10	1	nt	nt	1	-4
COc1cccc(CNC(=O)C2CCCN(S(=O)(=O)c3c(C)noc3/C=C/N(C)C)C2)c1 (stereo not given)	34*	0	-1	-2	-8	-14
CC(C)(C)c1ccc(OCC(=O)NCc2ccco2)cc1	10	1	0	nt	-3	-5
COc1ccc(/C=N/N(CCC(=O)NC(C)(C)C)C2=NS(=O)(=O)c3ccccc32)cc1	47*	6	-1	-56	8	0
COCCC(=O)N1CCC(Oc2ccc(C(=O)N3CCCC(CCCO)C3)cc2)CC1 (stereo not given)	-5	-1	-1	1	10	-15
CC(C)Nc1nc(Nc2ccccc2Cl)c2sccc2n1	12	-1	nt	nt	nt	nt
COc1ccc(Nc2nc3ccc(C)cc3cc2C#N)c(OC)c1	13	6	1	0	6	-33
O=C(O)c1cc2ccc3ccccc3c2oc1=O	10	196*	-2	-37	86	-1
COC(=O)Cc1c(C)c2ccc(OCC(=O)N3CCCC(C)C3)c(C)c2oc1=O (stereo not given)	10	120*	4	2	-13	-3
CCOc1ccc2oc(C(=O)OCC(=O)NC3CCCCC3)c(C)c2c1	-6	22	-2	nt	19	-8
